Compound activity: PubChem, several laboratories
Compounds with a hit are over-represented: about 5.4% of the library has one in this group of screens.
PP1 inh – PP1-alpha phosphatase inhibitors, primary screen, counter-screen for PP5 inhibitor project, biochemical, fluorescence, OMFP substrate, single point; AID 2235, 2010; Serine/threonine-protein phosphatase PP1-alpha catalytic subunit (Homo sapiens), P62136; actives 0.9% (n = 320,000); inhibition, % at 6.7 µM; purified PP1alpha;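 active = inhibition above the mean inhibition of all tested compounds plus 3 SD, computed separately for each screening campaign, cut at about 15% in these data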
CSC inhib – cancer stem cell viability inhibitors, primary screen, luminescence. cancer stem cell-like cells viability. inhibition, % at 7.5 µM. actives 1.1% (n = 300,000). AID 2717, 2010; in the data active = inhibition above about 75%; tested in HMLE shEcad cells
PP5 primary – PP5 phosphatase inhibitors, primary screen, biochemical, fluorescence; purified PP5c, OMFP substrate fluorescence; actives 0.18% (n = 320,000); Serine/threonine-protein phosphatase 5 (Homo sapiens), P53041; inhibition, % at 6.7 µM;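 active = inhibition above the campaign's mean inhibition across all tested compounds plus 3 SD, cut at about 9.5% in these data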
Calb FLC – C. albicans growth inhibition with fluconazole, primary screen, CaCi-2 strain, Alamar Blue fluorescence; C. albicans CaCi-2 (fluconazole-resistant clinical isolate) + fluconazole, 48 h; actives 0.57% (n = 300,000); growth inhibition, % (no concentration beside the values);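 active = growth inhibition above about 58% in most replicates, limit read from the data, passing the limit was not always enough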;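 also: all wells also contain fluconazole at 8 µg/ml as a sub-toxic cotreatment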
ALR inh – inhibitors of human ALR sulfhydryl oxidase, primary screen, biochemical, H2O2 detection, HRP-luminol luminescence, single point. FAD-linked sulfhydryl oxidase ALR (Homo sapiens), P55789. purified ALR, DTT oxidation. inhibition, % (test concentration not listed). actives 3.8% (n = 290,000);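 active = mean replicate inhibition above about 79%, with every replicate also reaching it, limit read from the data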
Target sequence (P55789 whole entry, looked up): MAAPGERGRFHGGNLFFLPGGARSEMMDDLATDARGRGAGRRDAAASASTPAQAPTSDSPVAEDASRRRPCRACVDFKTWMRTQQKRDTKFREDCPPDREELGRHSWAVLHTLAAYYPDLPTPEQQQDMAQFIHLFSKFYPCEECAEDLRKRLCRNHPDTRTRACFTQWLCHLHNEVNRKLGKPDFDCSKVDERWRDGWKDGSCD
PP1 inh confirm – PP1 phosphatase inhibitors, confirmation, biochemical, fluorescence, OMFP substrate, triplicate | shares compounds with PP1 inh | purified PP1alpha | inhibition, % at 6.7 µM | actives 52% (n = 1,900);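 active = mean PP1 inhibition above a set limit taken from the earlier primary screen, cut at about 15% in these data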
PP5 inh counter – PP5 phosphatase inhibition by PP1 hits, confirmation, counter-screen for PP1 inhibitor project, biochemical, fluorescence, triplicate | shares compounds with PP1 inh | purified PP5c, OMFP fluorescence | inhibition, % at 6.7 µM | actives 4% (n = 1,900);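 active = mean PP5 inhibition over triplicate wells above about 9.5% taken from the earlier PP1 screen, limit read from the data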
Of the large screens only hits and unclear results are named; the others gave an inactive call (follow-up assays come after a bar, where shown).

COc1cc(NS(=O)(=O)c2ccc(NC(=S)NC(=O)c3sc4ccccc4c3Cl)cc2)nc(OC)n1	none
Cc1ccccc1C(=O)c1c[nH]c(C(=O)N2CCN(c3ccccc3F)CC2)c1	none
O=C(CN1C(=O)/C(=C\C=C\c2ccccc2)SC1=S)Nc1ccc(F)cc1	PP1 inh 23 | PP1 inh confirm inactive | PP5 inh counter inactive
O=C(NNC(=S)Nc1ccccc1)c1ccco1	none
O=C(Nc1nc(-c2ccccn2)cs1)C1COc2ccccc2O1 (stereo not drawn)	PP1 inh 29.2 (no result: Calb FLC) | PP1 inh confirm 40.6 | PP5 inh counter inactive
Cc1ccc(C)c(N2CCN(C(=O)c3ccc(Cn4c(=S)[nH]c5ccc(N6CCOCC6)cc5c4=O)cc3)CC2)c1	PP1 inh 30 | PP1 inh confirm inactive | PP5 inh counter inactive
O=c1[nH]c2c(Br)cnc([N+](=O)[O-])c2[nH]1	none
CN1CCc2nc3sc(C(=O)C45CC6CC(CC(C6)C4)C5)c(N)c3cc2C1	PP1 inh 29 (no result: Calb FLC) | PP1 inh confirm inactive | PP5 inh counter inactive
CC(C)NS(=O)(=O)c1ccc(OCC(=O)Nc2ccc3c(c2)OCO3)c(Cl)c1	none
O=C(N/N=C/c1ccc[nH]1)c1ccc(O)cc1	none
O=C(Cn1ncc2c([nH]c3ccccc32)c1=O)NCCc1ccc(Cl)cc1	PP1 inh 18.3 | PP1 inh confirm 20.8 | PP5 inh counter inactive
CC(C)(C)c1ccc(C(=O)NCC(=O)OCC(=O)c2ccc3c(c2)-c2ccccc2C3)cc1	PP1 inh 20 | PP1 inh confirm inactive | PP5 inh counter inactive
COc1cc(CCC(=O)NNC(=O)c2ccc(Cl)cc2)cc(OC)c1OC	none (no result: CSC inhib, ALR inh)
COc1ccc(N/C=C\C(=O)c2ccc(C)cc2)cc1OC	none (no result: CSC inhib)
N#Cc1c(SCC(=O)Nc2nc3ccc(Br)cc3s2)sc2c(O)cc(=O)[nH]c12	PP1 inh 18, ALR inh 99 | PP1 inh confirm inactive | PP5 inh counter inactive
N#CCCCc1cc2cc(F)ccc2cn1	none (no result: PP1 inh, PP5 primary, Calb FLC)
CCc1ccc(Nc2n[n+](-c3ccccc3)c(-c3ccc(OC)c(Br)c3)s2)cc1	PP1 inh 20 (no result: ALR inh) | PP1 inh confirm inactive | PP5 inh counter inactive
CCCCCC(=O)N1CCN(CCN=CC2=C(O)CC(c3ccc(OC)c(OC)c3)CC2=O)CC1 (stereo not drawn)	none
CCCn1c(=O)c(C(=O)NNC(=O)c2ccc(Cl)cc2Cl)c(O)c2ccccc21	none (no result: Calb FLC)
c1ccc(N(c2ccccc2)c2nc(-n3ccnc3)nc(-n3ccnc3)n2)cc1	PP1 inh 50 | PP1 inh confirm 50 | PP5 inh counter inactive
NC1=NC[C@H](CC2CCCCC2)N1CCc1cc(C(F)(F)F)cc(C(F)(F)F)c1	PP1 inh 18, CSC inhib 102, Calb FLC 92 (no result: ALR inh) | PP1 inh confirm inactive | PP5 inh counter inactive
COc1ccc(NC(=O)NNC(=O)c2ccc(-c3ccccc3)cc2)cc1	PP1 inh 28.2 | PP1 inh confirm 22.5 | PP5 inh counter inactive
O=C1C(Cc2ccccc2)Nc2ncnc(N3CCc4ccccc4C3)c2N1Cc1ccc(Cl)cc1 (stereo not drawn)	PP1 inh 24 | PP1 inh confirm 20 | PP5 inh counter inactive
COc1ccccc1CNC(=O)c1ccc2nc3[nH]c4ccccc4c3nc2c1	PP1 inh 21 | PP1 inh confirm 23 | PP5 inh counter inactive
CCOC(=O)c1sc(N2C(=O)C(O)=C(C(=O)c3ccco3)C2c2cccc(Cl)c2)nc1C (stereo not drawn)	PP1 inh 27 (no result: ALR inh) | PP1 inh confirm 17 | PP5 inh counter inactive
